This is a sample that favours compounds with a hit; in the whole collection about 19% have one here.
DT40 TDP1 no CPT – qHTS for Inhibitors of human tyrosyl-DNA phosphodiesterase 1 (TDP1): qHTS in cells in absence of CPT; Potency, µM (top dose mostly 46.2 µM), without a hit: at the top dose activity change, negative = growth inhibition, hits mostly inhibitors; DT40 Tdp1-/- hTDP1 cells, no CPT, ATP luminescence, 48 h; 420,000 compounds, 15% hits; also: potency is read from the fitted curve at half-maximal effect; nearly all actives have a fitted effect of over 55% in size
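Growth kinetics read by CellTiter-Glo luminescence after ≥48 hr at 37 °C. Cells: DT40 Tdp1-/- stably carrying human TDP1, 400 per well, compound exposure in the absence of CPT (DMSO vehicle).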
HT1080NT lethal – kills 2HG-producing HT-1080-NT fibrosarcoma cells; HT-1080-NT fibrosarcoma viability, CellTiter-Glo ATP luminescence, 48 h; 360,000 compounds, 1.6% hits; Potency, µM (highest dose often 46.1 µM), inactives show top-dose activity, negative = less viability, actives largely listed as cytotoxic; AID 686970;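 also: NT is the 2HG producing partner of a matched IDH1 knockdown line; potency is read from the fitted curve at half-maximal effect; 0% = DMSO-treated cells and -100% = media-only wells without cells; nearly all actives have a fitted effect of over 55% in size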
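Viability of the 2HG-overproducing fibrosarcoma line after 48 hours of compound exposure at 37 degrees C was determined by luminescence with CellTiter-Glo, and concentration-effect curves were then fitted and categorized.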
uPA generation – inhibitors of cell surface uPA generation; 330,000 compounds, 0.31% hits; cell surface uPA generation assay, qHTS; Potency, µM (titrated, usually from 38.3 µM), inactives show top-dose activity change, negative = inhibition, actives largely listed as inhibitors; active = well fitted inhibition curve with a large enough effect; inconclusive = small, poorly fitted or top-dose-only effect; inactive = no such curve, though single readings can be large or run the other way; tested in mouse RAW 264.7 cells; also: potency is read from the fitted curve at half-maximal effect; nearly all actives have a fitted effect of over 55% in size
TDP1 cell CPT – growth inhibition of DT40 Tdp1-/-;hTDP1 cells with camptothecin (screen for TDP1 inhibitors) | 420,000 compounds, 12% hits | Potency, µM (top dose mostly 46.2 µM), without a hit: at the highest dose activity change, negative = growth inhibition, actives largely listed as inhibitors | chicken DT40 Tdp1-/-;hTDP1 cells + 20 nM CPT, ATP luminescence, 48 h; also: potency is read from the fitted curve at half-maximal effect; nearly all actives have a fitted effect of over 55% in size
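Cell growth measured by CellTiter-Glo luminescence after a minimum 48 h, 37 C compound exposure with 20 nM CPT in Tdp1-knockout DT40 cells stably expressing hTDP1, seeded 400/well; qHTS titration format.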
IL-1B inflam inh – blocks inflammasome-driven IL-1 beta release. THP-1 LPS/ATP IL-1B secretion, AlphaLISA, 16 h; active compounds read low. activity change, % at 57.5 µM. 360,000 compounds, 4.7% hits. AID 743279; in the data active = activity change below about -50%; inconclusive = mostly about -30% to -49%
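Secreted IL-1B measured by AlphaLISA bead assay after 16 h compound exposure of THP-1 cells; compounds (final up to 57.5 uM) added 1 h before LPS (250 ng/mL) and ATP (1.25 mM) stimulation; lower signal means less secretion.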
HT1080 IDH1KD tx – toxicity to HT-1080 IDH1 knockdown cells (counter line); AID 686971; Potency, µM (top dose mostly 46.1 µM), for the others: top-dose activity, negative = toxicity, usual class: cytotoxic; 360,000 compounds, 2% hits; HT-1080 IDH1 knockdown viability, ATP luminescence, 48 h;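 also: potency is read from the fitted curve at half-maximal effect; 0% = DMSO wells and -100% = cell-free medium wells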
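Viability of IDH1-knockdown HT-1080 fibrosarcoma cells was assessed by CellTiter-Glo after 48 h at 37 °C with titrated compound; concentration-effect curves were classified by fit quality and response size.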
Active calls of the source: *. Unless noted, calls follow the shape of the dose curve; as a rule, active = well fitted curve in the direction sought with a large enough effect; inconclusive = small, poorly fitted or top-dose-only effect, or another doubt; inactive = no such curve, though single readings can be large; an effect the other way counts as inactive or inconclusive. Unless noted, % is scaled to controls: 0 for no effect and ±100 for the full control effect.

Results for CCN(CC)C(=O)c1sc(NC(=O)c2ccc(C)c([N+](=O)[O-])c2)c(C#N)c1C ?
DT40 TDP1 no CPT: 21µM*; HT1080NT lethal: -14%; uPA generation: 1%; TDP1 cell CPT: inconclusive; IL-1B inflam inh: 8; HT1080 IDH1KD tx: -13%

What do the screens show for `Clc1ccc(C#Cc2cccnc2)cc1`?
DT40 TDP1 no CPT: 4%; HT1080NT lethal: 25%; uPA generation: -6%; TDP1 cell CPT: -20%; IL-1B inflam inh: 23; HT1080 IDH1KD tx: 21%

Results for Cc1cc(C)c2c(=O)cc(C(=O)Nc3sc4c(c3C#N)CCCC4)oc2c1 ?
DT40 TDP1 no CPT: inconclusive; TDP1 cell CPT: -12%

How did Cc1cccc(-n2c(SCC(=O)Nc3ccccc3C)nc3c(oc4ccccc43)c2=O)c1 do in these assays?
DT40 TDP1 no CPT: 5.2µM*; TDP1 cell CPT: 7.3µM*

Results for Cc1ccc(C(=O)N(CCCN(C)C)c2nc3ccc(Cl)cc3s2)cc1C ?
DT40 TDP1 no CPT: inconclusive; HT1080NT lethal: 23µM*; uPA generation: 3%; TDP1 cell CPT: inconclusive; IL-1B inflam inh: -107*; HT1080 IDH1KD tx: 23µM*

How did COc1cccc(-c2nc(NCCNC(C)=O)c3ccccc3n2)c1 do in these assays?
DT40 TDP1 no CPT: -20%; TDP1 cell CPT: 0%

How did Cc1cc(-c2ccc(C)c(S(=O)(=O)Nc3cccc(CN4CCCC4)c3)c2)on1 do in these assays?
DT40 TDP1 no CPT: -13%; HT1080NT lethal: -13%; uPA generation: -19%; TDP1 cell CPT: -14%; IL-1B inflam inh: 10; HT1080 IDH1KD tx: -2%

Results for CCOC(=O)C1CCCN(C(=O)Cn2ncc3c(C)n(Cc4ccccc4F)c(C)c3c2=O)C1 (stereo not given) ?
DT40 TDP1 no CPT: 18µM*; TDP1 cell CPT: 26µM*

How did NNC(=O)c1ccc(COc2cccc3ccccc23)cc1 do in these assays?
DT40 TDP1 no CPT: 5%; HT1080NT lethal: -9%; uPA generation: 7%; TDP1 cell CPT: 4%; IL-1B inflam inh: 24; HT1080 IDH1KD tx: -1%

How did COc1ccc(OC)c(C(=O)c2oc3ccccc3c2NC(C)=O)c1 do in these assays?
DT40 TDP1 no CPT: 16µM*; HT1080NT lethal: -19%; uPA generation: -10%; TDP1 cell CPT: 23µM*; IL-1B inflam inh: -8; HT1080 IDH1KD tx: -28%

How did N#Cc1ccc(-c2nc3ccc(Br)cn3c2Cc2ccccc2)cc1 do in these assays?
DT40 TDP1 no CPT: 9.2µM*; HT1080NT lethal: -10%; TDP1 cell CPT: 12µM*; IL-1B inflam inh: -7; HT1080 IDH1KD tx: -11%

How did O=C(/C=C/c1c(F)cccc1Cl)Nc1nc2ccccc2[nH]1 do in these assays?
DT40 TDP1 no CPT: inconclusive; HT1080NT lethal: -13%; uPA generation: -2%; TDP1 cell CPT: -6%; IL-1B inflam inh: 0; HT1080 IDH1KD tx: -26%

Results for COc1ccc(C(=O)N/C(=C\c2cn(C)c3ccccc23)C(=O)OCCN(C)C)cc1 ?
DT40 TDP1 no CPT: -4%; HT1080NT lethal: -19%; uPA generation: -6%; TDP1 cell CPT: -3%; IL-1B inflam inh: 12; HT1080 IDH1KD tx: -14%

What do the screens show for `COc1ccc(S(=O)(=O)c2cn(Cc3ccccc3)c3cc(F)c(F)cc3c2=O)cc1`?
DT40 TDP1 no CPT: inconclusive; TDP1 cell CPT: 15µM*

Results for CCOC(=O)c1c(C)[nH]c(C(=O)OCC(=O)NCCc2ccc(OCC)c(OCC)c2)c1C ?
DT40 TDP1 no CPT: 5.2µM*; HT1080NT lethal: -12%; uPA generation: 14%; TDP1 cell CPT: 6.5µM*; IL-1B inflam inh: -6; HT1080 IDH1KD tx: inconclusive

What do the screens show for `COc1ccc(NC(=S)N(CCC(C)C)C2CCN(C(C)C)CC2)cc1`?
DT40 TDP1 no CPT: -18%; HT1080NT lethal: -4%; uPA generation: -2%; TDP1 cell CPT: inconclusive; IL-1B inflam inh: inconclusive; HT1080 IDH1KD tx: 2%

Results for CCN(CC)c1ccc(/C=N/NC(=O)CN2CCCc3ccccc32)cc1 ?
DT40 TDP1 no CPT: inconclusive; HT1080NT lethal: -1%; uPA generation: -22%; TDP1 cell CPT: inconclusive; IL-1B inflam inh: -12; HT1080 IDH1KD tx: -4%

What do the screens show for `COC(=O)[C@]12CCCCC=C1N(CCc1ccc(OC)c(OC)c1)C(=O)[C@H](CC(=O)N1CCC(c3ccccc3)CC1)C2`?
DT40 TDP1 no CPT: 8.2µM*; HT1080NT lethal: -19%; TDP1 cell CPT: 8.2µM*; IL-1B inflam inh: -1; HT1080 IDH1KD tx: inconclusive

What do the screens show for `N#CC(C#N)=NNc1ccc(S(=O)(=O)N2CCCCC2)cc1`?
DT40 TDP1 no CPT: 16µM*; HT1080NT lethal: -4%; uPA generation: 1%; TDP1 cell CPT: inconclusive; IL-1B inflam inh: 9; HT1080 IDH1KD tx: -9%

Results for CCCCN(C)C(=O)C1CCCN(S(=O)(=O)c2ccc3c(c2)CC(C)N3C(=O)C2CC2)C1 (stereo not given) ?
DT40 TDP1 no CPT: inconclusive; HT1080NT lethal: -4%; uPA generation: -8%; TDP1 cell CPT: inconclusive; IL-1B inflam inh: -3; HT1080 IDH1KD tx: -5%

Results for CC1CC(C)CN(c2ncc3c(n2)CC(c2ccc(Cl)cc2)CC3=O)C1 (stereo not given) ?
DT40 TDP1 no CPT: 8.2µM*; HT1080NT lethal: 3%; TDP1 cell CPT: inconclusive; IL-1B inflam inh: -12; HT1080 IDH1KD tx: 1%

Results for O=C(c1ccco1)N1CCN(c2ncnc3scc(-c4cccs4)c23)CC1 ?
DT40 TDP1 no CPT: 13µM*; HT1080NT lethal: 11µM*; TDP1 cell CPT: 18µM*; IL-1B inflam inh: -9; HT1080 IDH1KD tx: 7.9µM*

How did COc1cc(OC)c(NS(=O)(=O)c2c(C(=O)N3CCC(C)CC3)c(C)n(C)c2C)cc1Cl do in these assays?
DT40 TDP1 no CPT: -30%; TDP1 cell CPT: -27%

What do the screens show for `COc1cc(CNCc2c(C(=O)O)c(C)n(Cc3cccc(Cl)c3)c2C)cc(OC)c1OC`?
DT40 TDP1 no CPT: -1%; TDP1 cell CPT: 0%

How did CCN1C(=O)c2cccc3cccc1c23 do in these assays?
DT40 TDP1 no CPT: inconclusive; HT1080NT lethal: 2%; uPA generation: -7%; TDP1 cell CPT: 29µM*; IL-1B inflam inh: 36; HT1080 IDH1KD tx: 1%

Results for COc1ccc2ccccc2c1CN1CCN(C(=O)c2ccccc2)CC1 ?
DT40 TDP1 no CPT: 15µM*; HT1080NT lethal: -27%; uPA generation: -1%; TDP1 cell CPT: inconclusive; IL-1B inflam inh: inconclusive; HT1080 IDH1KD tx: -14%

High-throughput results (PubChem BioAssay)
